Experimental data as given in PubChem BioAssay AID1159580 (chemical genetic matrix, 2015).
The whole screen tested about 5,500 compounds, of which about 2,000 (36%) were called active. Not shown: some 18% with an inconclusive outcome. Rule as the data show it: active = normalized growth mostly below about 0.91 (no sharp cut-off); inconclusive = no clear call, values can overlap the other calls; inactive = mostly above about 0.92. Some of the results follow.

Experiment: chemical genetic growth profiling, strain panel (AID 1159580);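 also: tested at 20 µM; growth read once vehicle control cultures reached saturation at 30 °C; 1 = growth at the plate median or of vehicle wells; lower values mean less growth of the strain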
Conditions: S. cerevisiae deletion strains, growth OD

Measured: normalized growth

COc1c2c(cc3occ(-c4ccc5c(c4)OCO5)c(=O)c13)OC(C)(C)C=C2
inactive: locus YJR066W, strain TOR1, stronger effect = lower value 0.955 | locus YJR075W, strain HOC1, stronger effect = lower value 0.976 | locus YKL009W, strain mrt4, stronger effect = lower value 0.885 | locus YKL068W, stronger effect = lower value 0.959 | locus YKL085W, strain MDH1 (second series), stronger effect = lower value 0.965 | locus YKL085W, strain MDH1, stronger effect = lower value 0.965 | locus YKL160W, strain elf1, stronger effect = lower value 0.965 | locus YKL190W, strain CNB1, stronger effect = lower value 0.984 | locus YKR026C, strain gcn3, stronger effect = lower value 0.999 | locus YKR091W, strain srl3, stronger effect = lower value 1 | locus YLL001W, strain dnm1, stronger effect = lower value 0.989 | locus YLL026W, stronger effect = lower value 1 | locus YLL041C, strain sdh2, stronger effect = lower value 0.996 | locus YLR027C, strain aat2, stronger effect = lower value 0.971 | locus YLR039C, strain RIC1, stronger effect = lower value 0.939 | locus YLR058C, strain SHM2, stronger effect = lower value 1 | locus YLR102C, strain apc9, stronger effect = lower value 0.963 | locus YLR113W, strain HOG1, stronger effect = lower value 0.995 | locus YLR221C, strain rsa3, stronger effect = lower value 0.948 | locus YLR258W, strain gsy2, stronger effect = lower value 0.989 | locus YLR262C, strain YPT6 (second series), stronger effect = lower value 0.94 | locus YLR262C, strain YPT6, stronger effect = lower value 0.937 | locus YLR268W, strain sec22, stronger effect = lower value 0.905 | locus YLR320W, strain mms22, stronger effect = lower value 0.928 | locus YLR330W, strain CHS5, stronger effect = lower value 0.981 | locus YLR342W, strain FKS1 (second series), stronger effect = lower value 0.963 | locus YLR342W, strain FKS1, stronger effect = lower value 0.989 | locus YLR357W, strain rsc2, stronger effect = lower value 1.02 | locus YLR370C, strain arc18, stronger effect = lower value 1 | locus YLR371W, strain rom2, stronger effect = lower value 0.944 | locus YLR384C, strain iki3, stronger effect = lower value 1.01 | locus YLR418C, strain cdc73, stronger effect = lower value 0.87 | locus YML016C, strain PPZ1, stronger effect = lower value 1 | locus YML032C, strain rad52, stronger effect = lower value 0.999 | locus YML120C, strain ndi1, stronger effect = lower value 0.987 | locus YML124C, strain tub3, stronger effect = lower value 0.979 | locus YMR058W, strain fet3, stronger effect = lower value 0.987 | locus YMR078C, strain ctf18, stronger effect = lower value 0.986 | locus YMR125W, strain sto1, stronger effect = lower value 1.01 | locus YMR129W, stronger effect = lower value 1.01 | locus YMR205C, strain PFK2, stronger effect = lower value 0.946 | locus YMR223W, strain ubp8, stronger effect = lower value 0.97 | locus YMR231W, strain pep5, stronger effect = lower value 1.01 | locus YMR263W, strain SAP30, stronger effect = lower value 0.97 | locus YMR307W, strain GAS1, stronger effect = lower value 1.05 | locus YNL067W, strain RPL9B, stronger effect = lower value 0.986 | locus YNL128W, strain TEP1, stronger effect = lower value 0.943 | locus YNL153C, strain GIM3, stronger effect = lower value 0.993 | locus YNL183C, strain NPR1, stronger effect = lower value 0.933 | locus YNL209W, strain ssb2, stronger effect = lower value 1.02 | locus YNL233W, strain BNI4, stronger effect = lower value 0.954 | locus YNL248C, strain rpa49, stronger effect = lower value 0.963 | locus YNL250W, strain rad50, stronger effect = lower value 0.925 | locus YNL271C, strain bni1, stronger effect = lower value 0.98 | locus YNL298W, strain CLA4, stronger effect = lower value 0.962 | locus YNL307C, strain MCK1, stronger effect = lower value 0.952 | locus YNL322C, strain KRE1 (second series), stronger effect = lower value 1.02 | locus YNR049C, strain mso1, stronger effect = lower value 1 | locus YNR052C, strain pop2, stronger effect = lower value 0.99 | locus YOL012C, strain htz1 1.17 | locus YOL147C, strain pex11, stronger effect = lower value 0.949 | locus YOR001W, strain rrp6, stronger effect = lower value 0.957 | locus YOR061W, strain CKA2, stronger effect = lower value 0.997 | locus YOR069W, strain VPS5, stronger effect = lower value 0.991 | locus YOR070C, strain gyp1, stronger effect = lower value 0.992 | locus YOR080W, strain dia2, stronger effect = lower value 1.02 | locus YOR083W, strain WHI5, stronger effect = lower value 0.961 | locus YOR106W, strain vam3, stronger effect = lower value 0.975 | locus YOR136W, strain idh2, stronger effect = lower value 0.958 | locus YOR144C, strain elg1, stronger effect = lower value 0.984 | locus YOR231W, strain MKK1, stronger effect = lower value 1.02 | locus YOR265W, strain rbl2, stronger effect = lower value 0.999 | locus YOR270C, strain vph1, stronger effect = lower value 0.817 | locus YOR290C, strain snf2, stronger effect = lower value 0.91 | locus YOR316C, strain cot1, stronger effect = lower value 0.986 | locus YPL051W, strain arl3, stronger effect = lower value 0.973 | locus YPL055C, strain LGE1, stronger effect = lower value 0.926 | locus YPL078C, strain atp4, stronger effect = lower value 0.952 | locus YPL106C, strain sse1, stronger effect = lower value 1.02 | locus YPL240C, strain hsp82, stronger effect = lower value 0.997 | locus YPL256C, strain CLN2, stronger effect = lower value 0.997 | locus YPR119W, strain clb2, stronger effect = lower value 0.964 | locus YPR141C, strain kar3, stronger effect = lower value 0.979 | locus YPR163C, strain tif3, stronger effect = lower value 0.978 | locus YPR167C, strain met16, stronger effect = lower value 0.956 | strain wtn01, stronger effect = lower value 0.911
active: locus YKR001C, strain vps1, stronger effect = lower value 0.895 | locus YNL071W, strain lat1, stronger effect = lower value 0.89 | locus YOR184W, strain ser1, stronger effect = lower value 0.795
